Inconclusive results are not listed. Unmarked numbers belong to inactive results. Active and inactive are the calls of the source. Calls come from the whole dose curve; as a rule, active = well fitted inhibition curve with a large enough effect; inconclusive = small, poorly fitted or top-dose-only effect; inactive = flat fitted curve, though single readings scatter. *1 amine or outer side, *2 acyl side, *3 side chain or, on linkers, in order; H or OH if unused. Where a SMILES comes first, the peptide text is derived from it. Bridges are numbered along the chain shown (N, C = ends). X6 = O=C(CCC[*:2])[*:1]
Test: P-glycoprotein substrates identified in KB-8-5-11 adenocarcinoma cell line, qHTS therapeutic library screen (AID 1346987); note: nearly all actives have a fitted effect of over 65% in size
Settings: KB-8-5-11 (P-gp overexpressing) viability, CellTiter-Glo, 72 h; series mostly up to 44.5 µM; activity change, negative = cytotoxicity: at the top concentration
Method in brief: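 KB-8-5-11, a colchicine-selected P-gp-overexpressing KB-3-1 subline, was grown without colchicine for the assay. Cells were seeded at 500 cells/well, dosed in concentration-response and incubated 72 h at 37 degree C, 5% CO2. Viability was read by CellTiter-Glo luminescence.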
% is set by controls: 0 for no effect and ±100 for the full control effect.

SMILES | activity change, negative = cytotoxicity | outcome | Potency
C[C@@H]1O[C@@H](O[C@H]2[C@H](OC(=O)[C@]34CCC(C)(C)C[C@H]3C3=CCC5[C@@]6(C)CC[C@H](O[C@@H]7O[C@H](CO[C@@H]8OC[C@H](O)[C@H](O)[C@H]8O)[C@@H](O)[C@H](O)[C@H]7O)C(C)(C)C6CC[C@@]5(C)[C@]3(C)C[C@H]4O)OC[C@@H](O)[C@@H]2O)[C@H](O)[C@H](O)[C@H]1O[C@@H]1OC[C@H](O)[C@H](O[C@@H]2OC[C@@H](O)[C@H](O)[C@H]2O)[C@H]1O (stereo not given in full) | 1.25% [at 9.29 µM] | – | –
C[C@@H]1CC[C@]2(C(=O)O)CC[C@]3(C)C(=CCC4[C@]5(C)C(CC[C@]43C)C(C)(C)[C@@H](O)[C@H](O)[C@@H]5O)C2[C@]1(C)O (stereo not given in full) | – | inactive [at 17.3 µM] | –
C[C@H]1C[C@H]2[C@@H]3CCC4=CC(=O)C=C[C@]4(C)[C@@]3(F)[C@@H](O)C[C@]2(C)[C@@]1(O)C(=O)COP(=O)(O)O | – | inactive | –
CC1CCC2(O1)C(C)(C)CC(O[C@@H]1O[C@H](CO[C@@H]3OC[C@](O)(CO)[C@H]3O)[C@@H](O)[C@H](O)[C@H]1O)CC2(C)O (stereo not given in full) | 9.29% [at 17.3 µM] | – | –
CC12CCC3c4ccc(O)cc4CCC3C1CCC2OC1OC(C(=O)O)C(O)C(O)C1O (stereo not given) | – | inactive | –
CC(=O)NC(C(=O)OC1CCC(C)(C)C2CC=C3C(=O)OCC3(O)C12C)C(C)C (stereo not given) | – | inactive [at 17.3 µM] | –
CC(C(=O)O)C1CCC2(C)C3C(=O)C=C4C(CCC(=O)C4(C)C)C3(C)CCC12C (stereo not given) | – | inactive [at 17.3 µM] | –
O=C(/C=C/c1ccc(O)cc1)OCC1=CC2OC(=O)C3=CO[C@@H](O[C@@H]4O[C@H](CO)[C@@H](O)[C@H](O)[C@H]4O)[C@H]1[C@@H]32 (stereo not given in full) | – | inactive [at 17.3 µM] | –
CO[C@@H]1COCC[C@@H]1N[C@@H]1CC[C@@](C(=O)N2CCc3ncc(C(F)(F)F)cc3C2)(C(C)C)C1 | 9.1% [at 17.3 µM] | – | –
C[C@@H]1C[C@H](O[C@@H]2O[C@H](CO[C@@H]3OC[C@](O)(CO)[C@H]3O)[C@@H](O)[C@H](O)[C@H]2O)CC(C)(C)[C@H]1/C=C/[C@@H](C)O | – | inactive [at 17.3 µM] | –
COC1CC(=O)CCC(C)OC(=O)CC1O (stereo not given) | – | inactive | –
CC[C@H](C)[C@@H]1NC(=O)[C@H](Cc2ccc(OC)cc2)NC(=O)CCCSC[C@@H](C(=O)N2CCC[C@H]2C(=O)N[C@@H](CC(C)C)C(=O)NCC(N)=O)NC(=O)[C@H](CC(N)=O)NC(=O)[C@H](CCC(N)=O)NC1=O (Y(Me)IQNCPLG-NH2; linker N-5 via X6) | – | inactive | –
CCC1CC2C(C)=CC3CCCCC3C2(C)C2(OC(=O)C(C)(O)OC2=O)O1 (stereo not given) | – | inactive | –
C=CCc1ccc(O[C@@H]2O[C@H](CO)[C@@H](O)[C@H](O)[C@H]2O)c(OC)c1 | – | inactive | –
O=C(NCC(=O)N1CC[C@H](NC2CCC(O)(c3ccc(-c4ncccn4)cn3)CC2)C1)c1cccc(C(F)(F)F)c1 (stereo not given in full) | 8.28% | – | –
C=CC(C)(O)CC/C=C(\C)C(=O)OC1CC2(C(=O)O)CCC3(C)C(=CCC4C5(C)CCC(OC6OC(COC7OCC(O)C(O)C7O)C(O)C(OC7OCC(O)C(O)C7O)C6OC6OC(CO)C(O)C(O)C6OC6OCC(O)C(O)C6O)C(C)(C)C5CCC43C)C2CC1(C)C (stereo not given) | – | inactive [at 9.29 µM] | –
Nc1nc(CC(=O)Nc2ccc(CCNCC(O)c3ccccc3)cc2)cs1 (stereo not given) | – | inactive | –
CCOC(=O)[C@H]1O[C@@H]1C(=O)N[C@@H](CC(C)C)C(=O)NCCC(C)C | – | inactive | –
CC1OC(OC2C(CO)OC(OCC3OC(OC(=O)C45CCC(C)(C)CC4C4=CCC6C7(C)CCC(OC8OC(C(=O)O)C(O)C(OC9OC(CO)C(O)C(O)C9O)C8O)C(C)(C)C7CCC6(C)C4(C)CC5)C(O)C(O)C3O)C(O)C2O)C(O)C(O)C1O (stereo not given) | – | inactive [at 9.29 µM] | –
CC(=O)O[C@H]1CC[C@@]2(CI)C(=CC[C@@H]3[C@@H]2CC[C@]2(C)[C@@H]([C@H](C)CCCC(C)C)CC[C@@H]32)C1 | – | inactive [at 9.29 µM] | –

SMILES | activity change, negative = cytotoxicity | outcome | Potency
CC(C)C1=CCC(C)(O)C(OC2OC(CO)C(O)C(O)C2O)C1 (stereo not given) | 5.17% | – | –
CCCCCCc1cccc(NC(=O)[C@H](N)CCP(=O)(O)O)c1 | – | inactive [at 9.29 µM] | –
C[C@@H]1O[C@@H](O[C@@H]2[C@@H](O)[C@H](O[C@@H]3[C@@H](O)[C@@H](O)[C@H](O[C@H]4[C@H](OC(=O)[C@]56CCC(C)(C)C[C@H]5C5=CCC7[C@@]8(C)C[C@H](O)[C@H](O[C@@H]9O[C@@H](C)[C@H](O)[C@@H](O)[C@H]9O)[C@@](C)(CO)C8CC[C@@]7(C)[C@]5(C)C[C@H]6O)O[C@H](C)[C@H](O)[C@@H]4O)O[C@H]3C)OC[C@H]2O)[C@H](O)[C@H](O)[C@H]1O (stereo not given in full) | 4.66% [at 9.29 µM] | – | –
OC[C@H]1O[C@@H](Oc2ccc3c(c2)OC[C@H]2c4cc5c(cc4O[C@@H]32)OCO5)[C@H](O)[C@@H](O)[C@@H]1O | – | inactive [at 17.3 µM] | –
CC(NC(=O)CC(=O)O)c1nc2ccccc2c(=O)[nH]1 (stereo not given) | – | inactive | –
CC1CC(=O)C2=C(O1)OC1(C)CCC3C(C)(C)C=CC(=O)C3(C)C1C2 (stereo not given) | – | inactive | –
CC(C)=CCc1ccc(Oc2c(O)cc(C)cc2CO)c(C(=O)O)c1O | – | inactive | –
COc1c(OC2OC(CO)C(O)C(O)C2O)ccc(O)c1C(=O)OCc1ccccc1O[C@@H]1O[C@H](CO)[C@@H](O)[C@H](O)[C@H]1O (stereo not given in full) | 2.5% [at 17.3 µM] | – | –
CC1CCC2C(C(=O)O)=CC3C(O)C(C)(C)CC123 (stereo not given) | – | inactive | –
O=C1Nc2ccc(O)cc2O[C@H]1O[C@@H]1O[C@H](CO)[C@@H](O)[C@H](O)[C@H]1O | 2.44% | – | –
COc1c(C)c(OCC=C(C)C)cc2c1C(=O)NC2=O | -5.18% | – | –
COC1=CC(=O)O[C@@H](/C=C/c2ccccc2)[C@@H]1O | 3.6% | – | –
C[C@]12C=CC(=O)C=C1CC[C@@H]1[C@@H]2[C@@H](O)C[C@@]2(C)[C@H]1CC[C@]2(O)C(=O)COC(=O)CCC(=O)O | – | – | inactive
CCC(CCO[C@@H]1O[C@H](CO[C@H]2OC[C@](O)(CO)[C@H]2O)[C@@H](O)[C@H](O)[C@H]1O)C(C)(C)O (stereo not given in full) | 8.8% [at 17.3 µM] | – | –
C[C@@H]1O[C@@H](O[C@H]2[C@H](OC(=O)C34CCC5(C)C(=CCC6C7(C)CC(O)C(O[C@@H]8O[C@H](C(=O)O)[C@@H](O)[C@H](O)[C@H]8O)C(C)(C(=O)O)C7CCC65C)C3CC(C)(C)CC4O)O[C@H](C)[C@@H](O)[C@@H]2O)[C@H](O)[C@@H](O[C@@H]2OC[C@](O)(CO)[C@H]2O[C@@H]2O[C@H](CO)[C@@H](O)[C@H](O)[C@H]2O)[C@H]1O (stereo not given in full) | 5.75% [at 9.29 µM] | – | –
O=C(O)[C@H]1CCCC[C@H]1C(=O)N1CCc2ccccc2[C@H]1CN1C(=O)c2ccccc2C1=O | – | inactive | –
CCCCS(=O)(=O)Nc1ncnc(OCCOc2ncc(Br)cn2)c1-c1ccc(Br)cc1 | 9.86% | – | –
CC(=O)O[C@H](C[C@@H](C)[C@H]1C(=O)[C@H](O)[C@@]2(C)[C@@H]3CCC4C(C)(C)[C@@H](O[C@@H]5OC[C@H](O)[C@H](O)[C@H]5O)CC[C@@]45C[C@@]35CC[C@]12C)[C@@H]1OC1(C)C (stereo not given in full) | – | inactive [at 17.3 µM] | –
C[C@@H]1O[C@@H](O[C@H]2[C@H](OC(=O)C34CCC(C)(C)CC3C3=CCC5C6(C)CC(O)C(O[C@@H]7O[C@H](CO)[C@@H](O)[C@H](O)[C@H]7O)C(C)(C(=O)O)C6CCC5(C)C3(CO)CC4)O[C@H](C)[C@H](O)[C@@H]2O)[C@H](O)[C@H](O)[C@H]1O[C@@H]1OC[C@@H](O)[C@H](O)[C@H]1O (stereo not given in full) | – | inactive [at 9.29 µM] | –
Cc1ccc2c(c1)C=Cc1cc(C)ccc1C2c1cn(Cc2ccc(C(=O)Nc3nn[nH]n3)o2)c(=O)[nH]c1=S | 6.07% | – | –

Source: PubChem BioAssay (NCATS)
